{"source": "PubChem BioAssay (NCATS)", "note": "Records with an inconclusive call do not appear. Unmarked numbers belong to inactive results. Active and inactive are the calls of the source. Calls come from the whole dose curve; as a rule, active = well fitted inhibition curve with a large enough effect; inconclusive = small, poorly fitted or top-dose-only effect; inactive = no such curve, though single readings can be large or run the other way. % is set by controls: 0 for no effect and ±100 for the full control effect; potency is the fitted concentration of half-maximal effect."}
{"target": "Cytochrome P450 3A4 (Homo sapiens) (UniProt P08684)", "sequence (P08684 whole entry, looked up)": "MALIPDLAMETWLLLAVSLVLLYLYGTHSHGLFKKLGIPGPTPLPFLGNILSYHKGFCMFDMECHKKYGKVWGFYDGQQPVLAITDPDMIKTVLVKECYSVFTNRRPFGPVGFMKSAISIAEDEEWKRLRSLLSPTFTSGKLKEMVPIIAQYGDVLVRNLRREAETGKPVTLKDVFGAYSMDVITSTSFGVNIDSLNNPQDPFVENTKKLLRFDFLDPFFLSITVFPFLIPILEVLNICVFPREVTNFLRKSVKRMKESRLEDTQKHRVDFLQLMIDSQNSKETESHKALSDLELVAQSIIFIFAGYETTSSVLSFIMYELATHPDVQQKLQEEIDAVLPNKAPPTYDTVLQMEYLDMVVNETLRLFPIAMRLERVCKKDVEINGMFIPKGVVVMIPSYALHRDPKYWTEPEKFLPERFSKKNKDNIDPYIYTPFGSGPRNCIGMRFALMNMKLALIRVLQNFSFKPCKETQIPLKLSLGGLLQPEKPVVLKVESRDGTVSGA", "experiment": "qHTS Assay for Inhibitors and Substrates of Cytochrome P450 3A4 (AID 884); note: nearly all actives have a fitted effect of over 50% in size", "conditions": "recombinant CYP3A4, Luciferin-PPXE luminescence; series mostly up to 57.1 µM; activity change, negative = inhibition: at the top concentration", "outline": "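20 nM human CYP3A4 with 25 uM Luciferin-PPXE (at KM) in 200 mM KPO4, preincubated 10 min with compound; NADPH regeneration started a 60 min RT reaction. Luciferin detected by luminescence, normalized to 57 uM ketoconazole as full inhibition.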", "units": {"activity change, negative = inhibition": "%"}}
{"smiles": "COC(=O)c1cccc(C23CC4(C2)[C@H](CN(Cc2ccc(-c5ccccc5)cc2)[C@@H]4c2ccccc2)C3c2ccc(Cl)nc2)c1", "note": "(stereo partly specified)", "activity change, negative = inhibition": -26.5}
{"smiles": "CN(C)c1ccc(CNC(=O)[C@@]2(C)C=C[C@@H](Cc3ccccc3)N2C)cc1", "activity change, negative = inhibition": -79.9}
{"smiles": "Cc1ccc(B(O)O)cc1", "activity change, negative = inhibition": -24.1}
{"smiles": "CC(C)=CCc1c(O)cc2occ(-c3ccc4c(c3)OCO4)c(=O)c2c1O", "Potency": "3.98 µM (active)"}
{"smiles": "COC(=O)[C@@H]1C[C@H]2CC[C@H](O)C[C@H]2N1Cc1ccc(N2CCN(C)CC2)cc1", "activity change, negative = inhibition": -20.9}
{"smiles": "CCC1=C2CC[C@H]3C(=O)NC(=O)[C@H]3[C@H]2[C@@]2(C)C(=NCCOC)OC(=O)N2C1=O", "activity change, negative = inhibition": -30.8}
{"smiles": "COC(=O)c1ccc(C23CC4(C2)[C@H](CN(Cc2ccc(C(F)(F)F)cc2)[C@@H]4c2ccccc2)C3c2ccc(C(F)(F)F)cc2)cc1", "note": "(stereo partly specified)", "activity change, negative = inhibition": -25}
{"smiles": "CN(C)/C=N/c1cc(=O)[nH]c(=O)n1CC1CC1", "activity change, negative = inhibition": -3.92}
{"smiles": "NC(=O)NCC1CC1", "activity change, negative = inhibition": -15.7}
{"smiles": "COC(=O)C/C=C\\[C@@H](C)[C@@H](/C=N\\OC[C@@H](O)[C@H]1O[C@H]2OC(C)(C)O[C@H]2[C@@H]1O)NS(=O)(=O)c1ccc(C)cc1", "Potency": "3.98 µM (active)"}
{"smiles": "O=C(O)c1cc(C(F)(F)F)nc2ccccc12", "activity change, negative = inhibition": -23.6}
{"smiles": "COc1ccc(B(O)O)cc1", "activity change, negative = inhibition": -3.45}
{"smiles": "C/C(CCC(=O)OC[C@@H]1O[C@H](C#Cc2ccccc2)C=C[C@@H]1Oc1ccc(C)cc1)=N/OC[C@@H](O)COCc1ccco1", "Potency": "3.16 µM (active)"}
{"smiles": "CN(C)c1nc(N)c(C(=O)Nc2cccnc2)nc1Cl", "activity change, negative = inhibition": -45.9}
{"smiles": "COC(=O)[C@@H]1C[C@@]2(O)[C@@H](O)[C@@H](O)[C@@H](O)C[C@H]2N1C/C=C/c1ccccc1", "activity change, negative = inhibition": -37.6}
{"smiles": "CCC1=C(OC(=O)N(CC)CC)N2C(=O)OC(=NCc3ccccc3)[C@]2(C)[C@H]2C1=CC[C@H]1C(=O)NC(=O)[C@H]12", "Potency": "5.01 µM (active)"}
{"smiles": "COc1cccc([C@H]2Oc3ccc(OC)cc3/C(=N\\OC[C@@H](O)[C@@H]3O[C@@H]4OC(C)(C)O[C@@H]4[C@H]3O)[C@@H]2O)c1", "Potency": "3.98 µM (active)"}
{"smiles": "CCC1=C(OC(=O)N(CC)CC)N2C(=O)OC(=NCC(=O)OC)[C@]2(C)[C@H]2C1=CC[C@H]1C(=O)NC(=O)[C@H]12", "Potency": "12.6 µM (active)"}
{"smiles": "COC(=O)c1ccc(C23CC4(C2)[C@H](CN(Cc2ccc(-c5ccccc5)cc2)[C@@H]4c2ccccc2)C3c2ccc(C(F)(F)F)cc2)cc1", "note": "(stereo partly specified)", "activity change, negative = inhibition": -24.4}
{"smiles": "O=[N+]([O-])c1ccccc1S(=O)(=O)NCC1CCC(CNCC2CCc3ccccc3C2)CC1", "note": "(stereo unspecified)", "activity change, negative = inhibition": -1.89}
{"smiles": "COC(=O)CC1Oc2cc3oc4c(c3cc2O1)C(=O)CC(C)(C)C4", "note": "(stereo unspecified)", "activity change, negative = inhibition": 16.3}
{"smiles": "COc1ccc(/C=C/C(=O)c2cc(O)ccc2O)cc1", "activity change, negative = inhibition": -61.6}
{"smiles": "COc1c(O)c(O)cc2c1oc1c3ccccc3oc(=O)c21", "Potency": "25.1 µM (active)"}
{"smiles": "CN(C)/C=N/c1cc(=O)[nH]c(=O)n1C", "activity change, negative = inhibition": 7.82}
{"smiles": "N#Cc1ccc(C23CC4(C2)[C@H](CN(Cc2ccc(-c5ccccc5)cc2)[C@@H]4c2ccccc2)C3c2ccc(C(F)(F)F)cc2)cc1", "note": "(stereo partly specified)", "activity change, negative = inhibition": -25}
{"smiles": "c1ccc(C2[C@H]3CN(Cc4cccnc4)[C@H](c4ccccc4)C34CC2(c2cccnc2)C4)cc1", "note": "(stereo partly specified)", "Potency": "1.58 µM (active)"}
{"smiles": "CCC1=C(OC(=O)N(CC)CC)N2C(=O)OC(=NCc3ccccc3)[C@]2(C)[C@H]2C1=CC[C@H]1C(=O)N(CC)C(=O)[C@H]12", "Potency": "3.16 µM (active)"}
{"smiles": "CCC1=C(OC(=O)N(CC)CC)N2C(=O)OC(=NCCOC)[C@]2(Cc2ccccc2)[C@H]2C1=CC[C@H]1C(=O)N(CC(=O)OC)C(=O)[C@H]12", "Potency": "6.31 µM (active)"}
{"smiles": "Cn1c(N)c(C(=O)COC(=O)c2cc(C(F)(F)F)nc3ccccc23)c(=O)n(C)c1=O", "activity change, negative = inhibition": 9.74}
{"smiles": "O=C(O)c1ccc(B(O)O)cc1", "activity change, negative = inhibition": -3.26}
{"smiles": "C=CCN1CCc2c(cc(O)c(O)c2Cl)C(c2cccc(C)c2)C1", "note": "(stereo unspecified)", "activity change, negative = inhibition": -23.2}
{"smiles": "CCCCCCCCCCCCCCCCCC(=O)NCCc1ccc(O)c(O)c1", "activity change, negative = inhibition": -12.8}
{"smiles": "COC(=O)[C@@H]1C[C@@]2(O)[C@@H](O)[C@@H](O)[C@@H](O)C[C@H]2N1Cc1ccc(C(F)(F)F)cc1", "activity change, negative = inhibition": -34.5}
{"smiles": "Cn1c(=O)c(C(=O)COC(=O)c2cc(C(F)(F)F)nc3ccccc23)c(N)n(Cc2ccccc2)c1=O", "activity change, negative = inhibition": 2.97}
{"smiles": "O=C(O)c1cc(C(F)(F)F)nc2c(C(F)(F)F)cccc12", "activity change, negative = inhibition": -26}
{"smiles": "N#Cc1ccc(C23CC4(C2)[C@H](CN(Cc2ccc(C(F)(F)F)cc2)[C@@H]4c2ccccc2)C3c2ccc(Cl)nc2)cc1", "note": "(stereo partly specified)", "activity change, negative = inhibition": -22.4}
